From PubChem BioAssay (NCI)
“And” between values parts separate entries of the source, which are not always exact repeats. Identical values can stand only once. Compounds without any hit were thinned out: in the full panel of roughly 79,000, 15% have a hit. Values without a mark were called inactive. The source made the active and inactive calls. Rule as the data show it: active = growth inhibition above about 70%; inactive = the rest.

Columns and labels:
[1] = NCI Yeast Anticancer Drug Screen. Data for the rad50 strain (AID 155);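 also: 0% = growth of vehicle-only cultures of the same strain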; conditions: S. cerevisiae rad50 strain growth inhibition; at 50.0 µM; active compounds read high
Procedure, shortened: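 DNA repair mutant yeast, compound exposure, growth read-out; inhibition is taken relative to vehicle.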

[2] = NCI Yeast Anticancer Drug Screen. Data for the mec2-1 strain (AID 157); conditions: S. cerevisiae mec2-1 strain, at 50.0 µM, active compounds read high
Procedure, shortened: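 mec2-1 yeast strain, carrying an alteration in DNA damage repair or cell cycle control, was exposed to compounds; growth inhibition was measured relative to vehicle-treated controls.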

[3] = NCI Yeast Anticancer Drug Screen. Data for the sgs1 mgt1 strain (AID 161);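 also: 0% = growth of cultures given vehicle only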; conditions: S. cerevisiae sgs1 mgt1 strain, at 50.0 µM, active compounds read high
Procedure, shortened: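 This yeast growth screen uses a strain with defined DNA-repair lesions; compound-treated growth is compared with vehicle-treated growth.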

[4] = NCI Yeast Anticancer Drug Screen. Data for the cln2 rad14 strain (AID 165);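 also: 0% = growth equal to vehicle treated cultures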; conditions: S. cerevisiae cln2 rad14 strain, at 50.0 µM, active compounds read high
Procedure, shortened: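 Yeast carrying cln2 and rad14 alterations (cell cycle control and DNA damage repair) were exposed to compounds. Growth inhibition was measured against vehicle-treated controls.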

[5] = NCI Yeast Anticancer Drug Screen. Data for the bub3 strain (AID 167); conditions: S. cerevisiae bub3 mutant strain, at 50.0 µM, active compounds read high
Procedure, shortened: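 In this screen, a yeast mutant lacking normal mitotic checkpoint function is challenged with compound. Relative growth versus vehicle gives the inhibition value.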

[6] = NCI Yeast Anticancer Drug Screen. Data for the mlh1 rad18 strain (AID 175); conditions: S. cerevisiae mlh1 rad18 strain growth inhibition; at 50.0 µM; active compounds read high
Procedure, shortened: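 Growth inhibition of the yeast strain was measured after compound exposure and expressed relative to vehicle-treated controls. The strain carries defined defects in DNA damage repair.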

Row | Structure (SMILES) | growth inhibition [1] | growth inhibition [2] | growth inhibition [3] | growth inhibition [4] | growth inhibition [5] | growth inhibition [6]
1 | Cn1c(O)c(N=O)c(=O)n(C)c1=O | 29.4% and 20.9% | 9.85% and -9.05% | -0.6% and 8.4% | 7.75% and -1.1% | -9.85% and -6.3% | -13.7% and 13.4%
2 | CC(C)OP(=O)(OC(C)C)C(=O)Nc1cc(Cl)ccc1Cl | -23.5% | 14.6% | -6.35% | -31% | 15% | -0.15%
3 | O=C1CCP(c2ccccc2)(c2ccccc2)(c2ccccc2)O1 | 34.9% | 11.8% | 23.1% | 25.7% | 14.3% | 7%
4 | O=[P+](O)c1ccccc1 | -5% and -7.35% | -24.9% and -26.3% | -18.4% and 4.85% | 5.9% and 0.6% | -4.65% and -2% | -5.5% and 1.3%
5 | O=C(CF)[O][Sb]([O]C(=O)CF)([c]1ccccc1)([c]1ccccc1)[c]1ccccc1 | 9.8% | 19.9% | 23.8% | -18.6% | 16.2% | 33.8%
6 | CO[C@@]12[C@@H]3N[C@@H]3CN1C1=C(C(=O)C(NCC3CCCO3)=C(C)C1=O)[C@@H]2COC(N)=O (stereo partly specified) | 24.9% | 16.6% | 6.25% | 17.1% | 3.95% | 23.6%
7 | NNC(=O)c1cc([N+](=O)[O-])c(O)c([N+](=O)[O-])c1 | -9.85% | -14.8% | 8.35% | 7.4% | 11.8% | -5.55%
8 | O=C1OP2(c3ccccc3)(OC(=O)c3ccccc32)c2ccccc21 | 18.6% | 16.2% | 20.4% | -20.3% | -18.5% | 14.3%
9 | N=C(N)SCc1ccc(Cl)c(Cl)c1 (tested in a mixture with another compound) | 13.6% | 10.8% | -3.55% | -6.1% | 3.5% | 10.7%
10 | COc1cc2c(cc1OC)[N+]1(C)CCC3OCCC4C[N+]5(C)CCC26C5CC4C3C61 (stereo unspecified) | 6.15% | 3.45% | 2.75% | -6% | -6.6% | -13.3%
11 | CCC[CH2][Sn]([CH2]CCC)([CH2]CCC)[CH2]CC(=O)OC | 99.5% (active) | 99.4% (active) | 99.5% (active) | 99.3% (active) | 99% (active) | 99.5% (active)
12 | CN1C(=O)C2(Cc3cn(C45CC67SSC(CO)(C(=O)N6C4Nc4ccccc45)N(C)C7=O)c4ccccc34)SSC1(CO)C(=O)N2C (stereo unspecified) | 90.2% (active) | 90.3% (active) | 90.3% (active) | 89.2% (active) | 90.8% (active) | 89.8% (active)
13 | CCC(C)C1(CCc2ccccc2)C(=O)NC(=O)NC1=O (stereo unspecified) | -2.8% | -14.7% | 3.55% | -31.3% | 10.4% | -0.65%
14 | O=C(CN1CCOCC1)c1ccccc1 | -1.55% and -6.6% | -4.1% and -13.4% | -2.65% and -9.4% | 3.55% and -42% | -3.85% and -14.3% | -1.85% and -22.9%
15 | C[N+](C)(C)NP(=O)(N[N+](C)(C)C)Oc1ccccc1 | 28.4% | 15.2% | -10.7% | 20.8% | 1.05% | 28.1%
16 | CC(=O)CC(C)=O.CC(=O)CC(C)=O.CC(=O)CC(C)=O.[Cr] | 20.2% | -8.3% | 1.05% | -27.7% | 4.3% | 13.2%
17 | CC1(C)N=C(N)N=C(N)N1c1ccc(CCc2ccc(Cl)c(S(=O)(=O)F)c2)c(Cl)c1 | 99.3% (active) | 99.5% (active) | 99.3% (active) | 93.8% (active) | 98.3% (active) | 99.7% (active)
18 | CC(=O)OC1CCC2(C)C(=CCC3C2CCC2(C)C(Oc4ccccc4)CCC32)C1 (stereo unspecified) | -42.7% | -28.4% | -33.6% | 3.55% | -28.4% | -46.1%

Row | Structure (SMILES) | growth inhibition [1] | growth inhibition [2] | growth inhibition [3] | growth inhibition [4] | growth inhibition [5] | growth inhibition [6]
19 | Clc1cccc2c(N3CC3)cnnc12 | 17.6% | -1.3% | -13.3% | 1.4% | -16.6% | -2.55%
20 | CP(C)C.[Ag][I] | -26.4% | -7.85% | -0.15% | -41.2% | -9.3% | -2.4%
21 | Cc1ccc(N2CC=C(c3ccccc3)OP2(=O)N(CCCl)CCCl)cc1 (stereo unspecified) | 76.8% (active) | 84.8% (active) | 75.4% (active) | 80.7% (active) | 87.9% (active) | 70.2% (active)
22 | O=C1NC(=O)C(C(=O)C(=O)Nc2cc(Cl)ccc2Cl)C(=O)N1 | -7.45% | -25.3% | -20.6% | 4.7% | -22.4% | -12.3%
23 | CC(=O)Nc1ccc(NN=O)cn1 | 40.9% | 4.7% | -15.9% | -7.95% | -37.8% | 12.2%
24 | CCCCCCCCCCNP(=S)(NCCCCCCCCCC)c1ccccc1 | 26.8% | 4.7% | 27.9% | -19.8% | -14.8% | 2.6%
25 | NNC(=O)Nc1nn[nH]n1 | 1.75% and -6.75% | 8.2% and 8.5% | 10.2% and -6.75% | -19.4% and 6% | -15% and 12.6% | 7.95% and -3.6%
26 | NNC(=S)S | 27.9% and -11.3% and -7.8% | 26.1% and -14.6% and -8.5% | 6.1% and -1.65% and -21.6% | 22.2% and -24.2% and -21.7% | 26.2% and 9.35% and -27% | 5.3% and -2.15% and -45.4%
27 | C=C1CC2CC[C@@]34CC5O[C@@H]6C(O[C@H]7CC[C@H](CC(=O)OC8C(C)C9OC%10C[C@]%11(C[C@@H]%12O[C@]%13(CC(C)[C@@H]%14O[C@H](C(O)CC(O)CO)C[C@@H]%14O%13)CC(C)[C@@H]%12O%11)OC%10CC9O[C@H]8C[C@H]8OC(CC[C@@H]1O2)C[C@@H](C)C8=C)OC7[C@@H]6O3)[C@H]5O4 (stereo partly specified) | 87.3% (active) | 91.1% (active) | 90.6% (active) | 83.7% (active) | 91.1% (active) | 69.8%
28 | O=C(Oc1cc(Cl)c(S(=O)(=O)F)cc1Cl)c1ccccc1Cl | 93.5% (active) | 96% (active) | 97.1% (active) | 86.8% (active) | 94.9% (active) | 96.8% (active)
29 | [Cl][Pt+2][Cl].c1ccc(CC2CC[N-]CC2)cc1.c1ccc(CC2CC[N-]CC2)cc1 | -11.6% | 1.1% | 1.3% | 2.35% | 9.3% | -3.6%
30 | N#CCCCl | -13.7% | -1.9% | 13.6% | -23.4% | -1.65% | -19.8%
31 | CC(C)C(CC[C@@H](C)C1CC[C@@]2(C)C3=C(CC[C@]12C)[C@@]1(C)CC[C@H](O)C(C)(C)[C@@H]1CC3)S[As](C)C (stereo partly specified) | 40.4% | -0.5% | 26.7% | 31.6% | -4.35% | 32.8%
32 | CN(C)P(=O)(N(C)C)N1CCCCCC1 | -8.2% | -21.6% | 0% | -18.4% | 3.4% | -10.6%
33 | CN(C)CCNC(=O)c1cccc(COC(=O)Nc2ccc(N(CCCl)CCCl)cc2)c1[N+](=O)[O-] | -3.55% | -15.8% | 1.2% | -49.8% | -3.65% | -11.9%
34 | CC(C)CCC[C@@H](C)[C@H]1CC[C@H]2[C@@H]3CC[C@H]4C[C@H]5N[C@H]5C[C@]4(C)[C@H]3CC[C@]12C | 10.6% | -21.8% | 5.2% | -3.55% | -9.6% | 0.1%
35 | CC(C)c1cc2c(cc1O)C1(C)CCCC(C)(C)C1CC2=O (stereo unspecified) | 27.4% | 32.3% | 19.9% | 22.4% | 27.9% | 34.6%
36 | COc1cc2c(cc1O)N=C[C@@H]1CCC(O)N1C2=O (mixture of isomers) | 19.6% | 16.3% | 19.2% | 58.8% | -2.2% | 3.9%
